Laboratory results taken from PubChem BioAssay AID1430 (University of Pittsburgh Molecular Library Screening Center, 2008).
The whole screen tested about 220,000 compounds, of which about 240 (0.11%) were called active.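 Rule for the calls: active = inhibition of 50% or more in the single-dose primary screen; inactive = inhibition below 50%.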 For the sample, actives were picked, then their nearest neighbours and some compounds at random.

tested on: hexokinase 1 [Trypanosoma brucei]; assay: TbHK1 enzyme activity blockers – biochemical, G6PDH-coupled NADH absorbance, MLSCN library, primary screen (AID 1430); settings: recombinant TbHK1, G6PDH-coupled NADH A340; at 10 µM; active compounds read high

inhibition, inactive:
COc1cccc(/C=N/Nc2cc(C)nc(-c3ccccc3O)n2)c1O -40%
COc1ccc(/C=N/NS(=O)(=O)c2ccc(NC(C)=O)cc2)cc1 -17.4%
CCN(CC(=O)Nc1ccc(Cl)c(S(=O)(=O)N(C)C)c1)Cc1nc2ccccc2c(=O)[nH]1 -2.75%
NC(=O)c1ccccc1N=Cc1ccc2ccccc2c1 27.1%
COC(=O)c1cccc([N+](=O)[O-])c1CS(=O)(=O)c1ccc(C)cc1 -5.68%
CC1(C)CC(=O)C=C(NCCN2CCNCC2)C1 -12.2%
O=C(CCC1CCCN(C(=O)Cc2ccc(F)cc2)C1)N1CCN(c2ccccn2)CC1 (stereo not given) -6.3%
C/C(=N\Nc1cccc(C(=O)O)c1)c1ccc2c(c1)Nc1ccccc1S2 -4.39%
O=S(=O)(NCc1ccco1)c1cnc(Cl)c(Cl)c1 8.75%
CSc1ccccc1NC(=O)Cc1ccc(Br)cc1 32.7%
COc1ccccc1NC(=O)C1CCCN(c2cc(C)nc3ncnn23)C1 (stereo not given) -1.1%
COC(=O)CN1C(=O)N/C(=C/c2ccc(OC)c(C)c2OC)C1=O -28.4%
OCCn1c(-c2ccccc2)csc1=Nc1ccccc1 -11.3%
CCc1ccc(-c2nn(-c3ccccc3)cc2CSC(=N)N)cc1 14%
COCCNC(=S)N/N=C/c1c(C)[nH]c2ccccc12 -58.6%
CC(=O)Nc1ccc(NC(=O)C(C)OC(=O)c2ccccc2C(=O)c2ccc(Cl)c([N+](=O)[O-])c2)cc1 (stereo not given) -6.27%
CC(C)COC(=O)n1c(=O)oc2ccc(S(=O)(=O)N3CCCCC3)cc21 -6.57%
Cc1cccc(C)c1NC(=O)C(c1ccccc1)N1CC(=O)Nc2ccccc21 (stereo not given) 3.26%
COc1cc(CN(C)Cc2nc3cc(C(F)(F)F)ccc3c(=O)[nH]2)ccc1OC(F)F 1.94%
O=C(NCCc1ccccc1)C1CCC(Cn2c(=O)c3ccccc3n(Cc3cccnc3)c2=O)CC1 (stereo not given) -9.56%
